Our source for the morphology score and SARS-CoV-2 infection rate values is the supplement of paper PMC13380429.

Test [1] deals with Vero E6 infected with SARS-CoV-2. Kind of test: morphology score (similarity to uninfected cells); higher = more like uninfected cells. The settings on record: 24 h.
For test [2] the test system is unchanged. Nature of the test: SARS-CoV-2 infection rate relative to infected DMSO; higher = more infection, active = 60 or less. The note with it: 24 h.

In test [1], `C/C=C1/[C@H](O[C@@H]2O[C@H](CO)[C@@H](O)[C@H](O)[C@H]2O)OC=C(C(=O)OC)[C@H]1CC(=O)OCCc1ccc(O)c(O)c1` [oleuropein] (10 µM) yielded a morphology score of -0.0158. Also, the SARS-CoV-2 infection rate in test [2] was 112% (inactive).

In test [1], `CN1CC(=O)NC1=N` [creatinine] (10 µM) showed a morphology score of 0.0578. Besides, the SARS-CoV-2 infection rate in test [2] was 99.5% (inactive).

Take `NC(=O)N1c2ccccc2CC(O)c2ccccc21` (stereo unspecified) [licarbazepine] (10 µM): the morphology score in test [1] was found to be 0.188. Besides, the SARS-CoV-2 infection rate in test [2] is 97% (inactive).

As to `COc1cc(C=O)ccc1O` [vanillin] (10 µM), the morphology score in test [1] worked out at 0.0882. Moreover, the SARS-CoV-2 infection rate in test [2] is 104% (inactive).

Consider `NC(=O)c1cnccn1` [pyrazinamide] (10 µM), for which the morphology score in test [1] is 0.0672. In addition, the SARS-CoV-2 infection rate in test [2] was 110% (inactive).

In the case of `COC(=O)CCC(=O)CN` [methyl-aminolevulinate] (10 µM), the morphology score in test [1] was found to be 0.118. Moreover, the SARS-CoV-2 infection rate in test [2] was 90% (inactive).

The compound `Cc1ccccc1/N=N/c1ccc(NC(=O)c2ccnn2C)c(C)c1` (10 µM) displayed a morphology score in test [1] of -0.087. Moreover, the SARS-CoV-2 infection rate in test [2] is 109% (inactive).

`O=C(Oc1cccc2cccnc12)c1ccccc1` [benzoxiquine] (10 µM) had a morphology score in test [1] of 0.116. In addition, the SARS-CoV-2 infection rate in test [2] is 97% (inactive).

As for `O=C(Nc1ccc(Oc2ccc(Cl)cn2)c(Cl)c1)c1ccccn1` (10 µM), the morphology score in test [1] came out at 0.0983. Further, in test [2], the SARS-CoV-2 infection rate was 102% (inactive).

`CC1(C)CCC[C@]2(C)[C@H]3CC(=O)O[C@]3(C)CC[C@@H]12` [Sclareolide (Norambreinolide)] (10 µM) returned a morphology score in test [1] of 0.184. Moreover, the SARS-CoV-2 infection rate in test [2] was 106% (inactive).

Turning to `O=C(O)c1cn(-c2ccc(F)cc2)c2cc(N3CCNCC3)c(F)cc2c1=O` [sarafloxacin] (10 µM), the morphology score in test [1] worked out at 0.213. In test [2], the SARS-CoV-2 infection rate is 93% (inactive).

Regarding `COC(=O)C(Cc1ccc(OCCn2c(=O)sc3cc(C(=O)c4ccccc4)ccc32)cc1)C(=O)OC` (10 µM), the morphology score in test [1] came to 0.318. Besides, the SARS-CoV-2 infection rate in test [2] is 88.5% (inactive).

The compound `Clc1ccccc1CNC[C@H]1CC[C@H](CNCc2ccccc2Cl)CC1` (10 µM) returned a morphology score in test [1] of 0.523. Moreover, the SARS-CoV-2 infection rate in test [2] is 49% (active).

On to `C[C@@]1(O)[C@H](O)[C@@H](CO)O[C@H]1n1cnc2c(NC3CCCC3)nc(Cl)nc21` (10 µM), for which the morphology score in test [1] amounted to 0.0826. For the same compound, the SARS-CoV-2 infection rate in test [2] is 102% (inactive).

In test [1], `N#C[C@H](O[C@@H]1O[C@H](CO[C@@H]2O[C@H](CO)[C@@H](O)[C@H](O)[C@H]2O)[C@@H](O)[C@H](O)[C@H]1O)c1ccccc1` [amygdalin] (10 µM) showed a morphology score of 0.155. In addition, the SARS-CoV-2 infection rate in test [2] was 106% (inactive).

For the compound `CCN(CC)CCCC(C)Nc1nc(C)cc(Nc2ccc3nc(C)cc(N)c3c2)n1` (stereo unspecified) (10 µM), the morphology score in test [1] is -0.115. For the same compound, the SARS-CoV-2 infection rate in test [2] is 110% (inactive).

The compound `C[C@@H]1CC[C@H]2[C@@H](C)C(=O)O[C@@H]3O[C@@]4(C)CC[C@@H]1[C@]32OO4` [artemisinin] (10 µM) gave a morphology score in test [1] of -0.0301. In addition, the SARS-CoV-2 infection rate in test [2] was 106% (inactive).

As to `C/C(=C\C(=O)Nc1ccccc1C(=O)O)c1ccc2ccccc2c1` (10 µM), the morphology score in test [1] turned out to be 0.23. The SARS-CoV-2 infection rate in test [2] is 103% (inactive).

Consider `CC/C=C(\C(=O)N[C@@H]1C(=O)N2C(C(=O)OCOC(=O)C(C)(C)C)=C(COC(N)=O)CS[C@H]12)c1csc(N)n1` [cefcapene-pivoxil] (10 µM), for which the morphology score in test [1] was -0.175. Also, the SARS-CoV-2 infection rate in test [2] is 114% (inactive).

Regarding `COC(=O)C1=C(C)NC(C)=C(C(=O)OCCN2CCN(C(c3ccccc3)c3ccccc3)CC2)C1c1cccc([N+](=O)[O-])c1` (stereo unspecified) [manidipine] (10 µM), the morphology score in test [1] was 0.247. For the same compound, in test [2], the SARS-CoV-2 infection rate is 91% (inactive).

In test [1], `C=C[C@](C)(O)CC[C@@H]1[C@@]2(C)CCCC(C)(C)[C@@H]2CC[C@@]1(C)O` [sclareol] (10 µM) showed a morphology score of 0.142. Further, the SARS-CoV-2 infection rate in test [2] was 95.5% (inactive).

`CO[C@H]1/C=C/O[C@@]2(C)Oc3c(C)c(O)c4c(O)c(c5c(nc6cc(C)ccn65)c4c3C2=O)NC(=O)/C(C)=C\C=C\[C@H](C)[C@H](O)[C@@H](C)[C@@H](O)[C@@H](C)[C@H](OC(C)=O)[C@@H]1C` [rifaximin] (10 µM): the morphology score in test [1] was 0.0779. In test [2], the SARS-CoV-2 infection rate was 108% (inactive).

Take `O=C1NC(=O)/C(=C/c2ccc3c(c2)OC(F)(F)O3)S1` (10 µM): in test [1], the morphology score was -0.0969. Further, the SARS-CoV-2 infection rate in test [2] is 106% (inactive).

The compound `CSc1ccc([C@H]2CN3CCC[C@H]3c3ccccc32)cc1` (racemic) (10 µM) displayed a morphology score in test [1] of 0.328. The SARS-CoV-2 infection rate in test [2] was 86.5% (inactive).

`CC(C)NCCN(C(C)C)S(=O)(=O)c1ccc(Cl)cc1Cl` (10 µM) yielded a morphology score in test [1] of -0.0999. The SARS-CoV-2 infection rate in test [2] was 110% (inactive).

Consider `Clc1ccccc1CN1CCc2sccc2C1` [ticlopidine] (10 µM), for which the morphology score in test [1] was determined as 0.199. Moreover, the SARS-CoV-2 infection rate in test [2] is 92.5% (inactive).

In test [1], `OC[C@H]1O[C@H]([S-])[C@H](O)[C@@H](O)[C@@H]1O.[Au+]` [aurothioglucose] (10 µM) returned a morphology score of -0.0654. Also, the SARS-CoV-2 infection rate in test [2] is 110% (inactive).

`CC(C)[C@H]1[C@@H]2CC[C@@H](C2)[C@@H]1N` (10 µM) registered a morphology score in test [1] of 0.109. For the same compound, the SARS-CoV-2 infection rate in test [2] is 82% (inactive).
